# Most compounds without a hit are left out; they make up all but 3.6% or so of the library.
# BoNT A protease: inhibitors of Botulinum neurotoxin A light chain protease; inhibition, % at 10 µM; 360,000 tested, 0.17% active; AID 588499; multiplex microsphere protease substrate cleavage, flow cytometry
# MazF activator: MazEF (E. coli) toxin RNase activation. 350,000 tested, 0.32% active. P0AE70. activation, % at 20 µM. FAM/BHQ RNA-DNA oligo cleavage fluorescence, 5 h; in the data active = activation above about 50%
# Target sequence (P0AE70 whole entry, looked up): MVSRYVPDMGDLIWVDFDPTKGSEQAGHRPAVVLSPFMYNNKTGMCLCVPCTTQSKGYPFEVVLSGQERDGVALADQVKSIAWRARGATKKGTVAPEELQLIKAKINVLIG
# BoNT F protease: blocks Botulinum neurotoxin F light chain protease | Multiplex microsphere protease cleavage assay, flow cytometry | inhibition, % at 10 µM | 360,000 tested, 0.22% active | AID 588497; in the data active = inhibition above about 35%, passing the limit was not always enough; inconclusive = no clear call, values can overlap the other calls
# Bead autofluor: flagged as autofluorescent in microsphere protease counterscreen; compound autofluorescence counterscreen, microsphere flow cytometry; hits give high values; 360,000 tested, 3.1% active; fluorescence intensity (test concentration not listed); in the data active = fluorescence intensity above about 16000; inconclusive = no clear call, values can overlap the other calls
# Anthrax LF prot: inhibitors of Bacillus anthracis lethal factor protease; P15917; multiplex microsphere protease cleavage assay, LF; inhibition, % at 10 µM; 360,000 tested, 0.12% active; AID 588501
# A number is an active result; – = inactive; ? = inconclusive; · = no result shown. Cut-off read from the data, not from the text of the source, unless noted: active = inhibition above about 30%; inconclusive = no clear call, values can overlap the other calls; inactive = below that.
SMILES,BoNT A protease,MazF activator,BoNT F protease,Bead autofluor,Anthrax LF prot
O=C1CC(=O)C(n2cncn2)C(c2cccc(Cl)c2)C1 (stereo not given),–,–,–,21751,–
O=C(Cn1cnc2c(nnn2Cc2ccc(Cl)cc2)c1=O)NC1CCCC1,–,–,–,–,–
Cc1cc(O)cc(O)c1C=NCc1ccco1,–,90,–,–,–
CC(OC(=O)CN(C)S(=O)(=O)c1ccc(Cl)cc1)C(=O)Nc1ncc(Cl)cc1Cl (stereo not given),–,–,–,23244,–
Cn1c(=O)cc(SCC(=O)NCCN2CCN(c3ccccc3F)CC2)c2cc(Cl)ccc21,?,–,–,22129,–
O=C(O)CN1C(=O)/C(=C\c2cc([N+](=O)[O-])ccc2OCc2ccccc2Cl)SC1=S,–,–,–,–,32
Cc1cnc(C(=O)NC2CC(C)(C)Cc3c2cnn3-c2cccc(F)c2)cn1 (stereo not given),–,–,–,–,–
CSc1nsc(SCC(=O)Nc2cccc(NC(C)=O)c2)n1,–,–,–,–,–
COc1ccccc1CC(=O)O/N=C(\N)Cc1cccc2ccccc12,–,–,–,22659,–
COc1ccc(C(OC(=O)c2c(C)noc2C)C(=O)NC2CCCC2)cc1 (stereo not given),–,–,–,19678,–
O=C(CN1CCN(c2ccccn2)CC1)N1c2ccccc2CCc2ccccc21,–,–,–,20825,–
COc1ccccc1CNC(=O)CCCC(=O)n1ncc2cc(C)ccc21,–,–,–,–,–
O=C(CCC1COc2ccccc2O1)Nc1cccnc1 (stereo not given),–,–,–,23308,–
O=C(NCc1ccccn1)c1ccc(Cl)s1,–,–,–,–,–
O=C(Nc1ccccc1)N1CCN(c2nc3ccccc3s2)CC1,–,–,–,21122,–
O=C(CSc1nnnn1-c1ccc(Cl)cc1)N1CCc2ccccc2C1,–,–,–,21981,–
C/C=C1\COC(C(=O)NCCCN2CCCC2=O)(C(F)(F)F)C=C1C=C(C)C (stereo not given),–,–,–,–,–
Clc1ccccc1OCCNc1nc(NCC2CC2)nc2ccsc12,–,·,–,–,–
C[C@@H]1CN(C(=O)c2nc3ccc(Cl)cn3c2CN(C)CCc2cnn(C)c2)C[C@H](C)O1,–,–,–,–,–
C=Cc1ccc(CN2CCCN(Cc3ccc(F)cc3)S2(=O)=O)cc1,–,–,45,–,–
O=C(O)C1CCCCC1C(=O)Nc1ccc(F)cc1F (stereo not given),–,–,–,20999,–
CCN(CC(=O)NCCCN1CCOCC1)S(=O)(=O)c1ccc(F)cc1,–,–,–,–,–
COC(=O)Cc1c(C)nc2nc(NCc3ccc(Cl)cc3)[nH]n2c1=O,–,–,–,–,–
Cc1ccc2cc(CN(CC3CCCO3)C(=O)C(C)C)c(=O)[nH]c2c1 (stereo not given),–,–,–,23042,–
CCc1cc(=O)oc2cc3oc(C)c(C)c3cc12,?,–,–,19139,–
SMILES,BoNT A protease,MazF activator,BoNT F protease,Bead autofluor,Anthrax LF prot
O=C1c2ccccc2NC(c2cccc(O)c2)N1NS(=O)(=O)c1ccccc1 (stereo not given),–,–,–,–,–
CCC(Sc1nc2cc3c(cc2c(=O)n1Cc1ccco1)OCO3)C(=O)Nc1ccccc1OC (stereo not given),?,–,–,23027,–
COc1cc(C(=O)NCCC2=CCCCC2)cc(OC)c1OC,–,–,–,22928,–
O=C(CCCCCN1C(=O)[C@@H]2Cc3ccccc3CN2C1=O)Nc1cccc(F)c1,·,–,·,·,·
O=C(NCc1ccco1)c1cc(-c2ccccc2)on1,–,–,–,–,–
CN(/C=C/C(=O)C(F)(F)F)Cc1ccccc1,–,–,–,24286,–
COC(=O)c1cc(S(=O)(=O)N2CCC(C)CC2)ccc1F,–,–,–,22718,–
Cc1nc(NCc2ccco2)[nH]c(=O)c1CCC(C)C,–,–,–,21901,–
O=C(Cc1cccc(NC(=O)C2CCCN(C(=O)CCc3ccccc3)C2)c1)Nc1cccc(C(=O)N2CCCC2)c1 (stereo not given),–,–,–,–,–
Cc1ccc(/C=C2\SC(=S)N(Cc3ccccc3)C2=O)o1,48,–,–,–,36
COc1cccc(OC)c1C(=O)Nn1c(C2CCC2)nc2ccccc2c1=O,?,–,–,19169,–
O=C(NCc1ccco1)c1ccccc1NS(=O)(=O)c1ccc(Br)s1,–,–,–,22236,–
CCn1c2c(c3cc(Br)ccc31)CCC/C2=N\O,–,–,–,29475,–
Cc1ccc(OCC(=O)NC2=NCCS2)cc1,–,–,–,–,–
O=C(CCCSc1nc2ccccc2[nH]1)Nc1nnc(-c2ccccc2)o1,?,–,–,22546,–
Cc1onc(-c2ccccc2)c1C(=O)Oc1cccnc1,–,–,–,21663,–
O=C(O)CN(Cc1ccccc1)S(=O)(=O)c1ccc(F)cc1,–,–,–,20545,–
CCCCNC(=O)/C(C#N)=c1\s/c(=C\c2ccccc2OC(F)F)c(=O)n1CCCOC,–,85,–,–,–
O=C(O)CCNC(=O)/C(=C\c1ccco1)NC(=O)c1ccco1,–,–,?,–,–
O=C1/C(=C\c2ccncc2)N2CCC1CC2,–,–,–,–,–
Cc1ccc(C)c2[nH]c(=O)c(CN(CC3CCCO3)S(=O)(=O)c3ccc4c(c3)OCCO4)cc12 (stereo not given),–,–,–,–,–
COc1ccccc1C(CNC(=O)CCNS(=O)(=O)c1ccc(Br)cc1)N1CCCC1 (stereo not given),–,–,–,–,–
CN(Cc1ccccc1)c1ncnc2c1cnn2-c1ccccc1,–,–,–,22100,–
Cc1ccc(C)c(OCc2nc3ccc(S(=O)(=O)Nc4c(C)n(C)n(-c5ccccc5)c4=O)cc3[nH]2)c1,–,–,–,–,–
COc1ccc(OC)c(Nc2cc(C)nc3ccccc23)c1,–,–,–,–,–
SMILES,BoNT A protease,MazF activator,BoNT F protease,Bead autofluor,Anthrax LF prot
COC(=O)CN(C#N)c1nc(OC)nc(N(C)C)n1,–,–,–,17155,–
CC#CCCCC(=O)Nc1cc(OC)nc(OC)n1,–,–,–,22745,–
CCc1ccc2[nH]c(=O)c(C(c3nnnn3Cc3ccc(OC)cc3)N3CCOCC3)cc2c1 (stereo not given),–,–,–,16212,–
Cn1cnnc1SCC(=O)N(Cc1ccc2c(c1)OCO2)C1(C(=O)NC2CCCCC2)CCCC1,–,–,–,22413,–
CCOc1cc2c(cc1OCC)C(c1ccccc1)N(c1ccc(C(=O)O)cc1)C(=O)C2 (stereo not given),–,–,–,–,–
O=C(Cc1ncc(C(F)(F)F)cc1Cl)N1CCN(c2ccc(F)cc2)CC1,–,–,–,–,–
O=C1NC(c2ccco2)Nc2sc3c(c21)CCN(Cc1ccccc1)C3 (stereo not given),–,–,–,–,–
COc1cc(C(=O)OCC(=O)NCCC2=CCCCC2)cc(OC)c1OC,–,–,–,–,–
Cc1cc(C)c(C(=O)NCCCN2CCOCC2)c(C)c1,–,–,?,–,–
CC(=O)Nc1ccc(CCCCc2ccc(NC(C)=O)cc2)cc1,–,–,–,–,–
O=C(c1ccc2ccccc2c1)N1CCCC1,–,–,–,–,–

# Bioassay records: PubChem, several laboratories
